Screening data from PubChem.
Rows were chosen to be rich in hits. Some 12% of all compounds tested hit in one or more screens of this group.
Shiga toxin inh – inhibitors of Shiga toxin in Vero cells. Vero cells, Shiga toxin protein synthesis inhibition reporter. 290,000 compounds, 9.2% hits. inhibition, % at 38.7 µM; in the data active means inhibition mostly above about 28%, no sharp cut-off; inactive means mostly below about 43%; further: 0% is about no effect
SARS PLP yeast – inhibitors of SARS-CoV papain-like protease in yeast. Potency, µM (series often up to 32.9 µM), for the others: at the highest dose activity, positive = growth rescue, most hits filed as activators. AID 485353. 330,000 compounds, 0.19% hits. S. cerevisiae expressing SARS-CoV PLpro, growth rescue; further: potency means the concentration at half of the fitted maximal effect; 0% is about no effect; nearly all actives have a fitted effect of over 55% in size
Cycloheximide cs – counter-screen hit for Shiga toxin inhibitors, cycloheximide; cell reporter, cycloheximide protein synthesis inhibition counterscreen; max response, %; 300,000 compounds, 12% hits; in the data active means max response mostly above about 13%, no sharp cut-off; inactive means mostly below about 14%; further: read at 38.3 µM for the half of the compounds with a filed dose; 0% is about no effect
NS1 inh – inhibitors of influenza NS1 protein function. AID 2326. Potency, µM (series often up to 46.1 µM), without a hit: at the highest dose activity, positive = more growth. 270,000 compounds, 0.4% hits; further: potency means the concentration at half of the fitted maximal effect; actives are rising curves; nearly all actives have a fitted effect of over 50% in size
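In this qHTS, NS1 from influenza A is expressed in budding yeast, where it slows growth. Cells are switched from glucose to 2% galactose medium (pH 6.0, -URA), treated with compound, and growth recovery is read at OD600.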
* = called active by the depositor; ? = inconclusive; . = not tested or not shown; + = active, no number. Unless noted, the call rests on the fitted dose curve.

SMILES | Shiga toxin inh | SARS PLP yeast | Cycloheximide cs | NS1 inh
O=c1oc2ccccc2n1CCCCCn1c(=O)oc2ccccc21 | 4 | 4% | 19 | -15%
O=C(c1cccs1)c1coc2ccc(O)cc12 | 81* | -15% | 75* | -145%
COc1ccc(O)c(C2=Nc3ccccc3N=C(c3cccs3)C2)c1 | 2 | -26% | 16* | -9%
O=C(c1ccccc1)c1cccc(NC(=O)c2ccc(Br)o2)c1 | 95 | -34% | 39* | -120%
CCn1nnc2cc(C(=O)Nc3cc(Cl)ccc3C)ccc21 | . | 2% | . | .
C/C(=N\NC(=O)c1ccccc1Cl)c1ccccn1 | 85* | 9% | 28* | -36%
Cc1cc(=S)cc(C)n1CCO | -6 | 16% | -2 | 2%
Cc1ccc(NC(=O)C(=O)NCCCN2CC(C(=O)O)CC2=O)cc1 (stereo not drawn) | -1 | 0% | -6 | 5%
O=C(NC1=NCCS1)C1Cc2ccccc2CN1C(=O)c1ccccc1 (stereo not drawn) | 84* | 0% | 28* | ?
COc1ccccc1CN1CC(C(=O)NCc2cccc(Cl)c2)CCC1=O (stereo not drawn) | 8 | ? | 9 | -2%
COc1ccc(-c2csc(N3N=C(C)C(C)C3=O)n2)cc1 (stereo not drawn) | 37 | -5% | 15* | .
CCOC(=O)c1sc(NNC(=O)c2ccc(F)cc2)nc1C | 56* | 0% | 22* | -39%
COc1ccc(-n2cnc3cc(NCc4ccccn4)ccc32)cc1 | 43 | -2% | 9 | -16%
CC1(C)Oc2ccc3ccc(=O)oc3c2/C(=C/NC2CCCCC2)C1=O | -4 | -6% | -1 | 8%
COc1ccc2c(c1)CC/C(=C/c1cc(OC)c(OC)c(OC)c1)C2=O | 30 | -23% | 6 | .
Cc1noc(C(=O)Nc2ccc(Cl)cc2)c1Cl | -3 | 5% | -3 | -2%
CCOc1ccc(C(=O)Nc2ccc(S(=O)(=O)N3C[C@@H]4C[C@@H](C3)c3cccc(=O)n3C4)cc2)cc1 | . | -2% | . | .
O=[N+]([O-])c1cccc(-c2ccc(C(=S)N3CCOCC3)o2)c1 | 72* | 0% | 39* | 4%
Nc1c(Cl)cc2c(c1Oc1ccccc1)C(=O)c1ccccc1C2=O | 27 | -4% | 29* | -65%
CSc1ccccc1N=Cc1nc(-c2ccccc2)oc1O | 94* | -12% | 37* | -41%
O=C(NCc1cccnc1)c1cccn2c(=O)c3sccc3nc12 | -33 | -2% | -4 | 10%
CNC(=O)c1c(NC(=O)c2ccco2)sc2c1CCCC2 | 32 | -17% | 29* | -55%
COC(=O)C(Cc1c[nH]c2ccccc12)NC(=O)c1cc(-c2ccc(OC)c(OC)c2)oc1C (stereo not drawn) | -4 | -13% | 8 | 2%
CC(C)C[C@H](NC(=O)OC(C)(C)C)C(=O)N[C@@H](CO)[C@H](O)[C@@H]1C[C@@H]1C(=O)NC1CC1 | -4 | 2% | -1 | 4%
CSc1nc(N)nc(SCC(=O)Nc2cccc(F)c2)c1C#N | 77* | 2% | 28 | 4%
SMILES | Shiga toxin inh | SARS PLP yeast | Cycloheximide cs | NS1 inh
O=C(NC(=S)N1CCCCC1CO)c1cc(Br)ccc1Cl (stereo not drawn) | . | -4% | . | .
C=CCOc1ccc2c(OC)c3ccoc3nc2c1OC | 39* | -29% | 26* | -20%
Cc1ccc(SCC(=O)Nc2cccc(-c3nnc(-c4ccco4)o3)c2)cc1 | 56* | -10% | 21* | -13%
CCc1ccc(OCC(=O)Nc2ccc(S(=O)(=O)Nc3ccccn3)cc2)cc1 | -4 | 3% | -3 | 7%
CCc1ccc(NS(=O)(=O)c2cccs2)cc1 | 14 | -8% | 10 | -35%
COc1ccc2nc(NC(=O)CCn3cccc3)sc2c1 | 13 | 10% | 16* | -1%
CC(C)(C)NC(=O)CSc1nnc(NC(=O)c2ccccc2Cl)s1 | 30 | 2% | 12 | .
CC(C)N1CCc2c(sc(NC(=O)CCS(=O)(=O)c3ccccc3)c2C#N)C1 | 17 | -4% | 5 | 16%
